Source: PubChem BioAssay (The Scripps Research Institute Molecular Screening Center)
LYPLA2 counter – counter-screen for PME1 inhibitors: inhibitors of human LYPLA2 | recombinant LYPLA2, FP-Rh probe fluorescence polarization | inhibition, % at 5.9 µM | O95372 | actives 0.38% (n = 320,000);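 active = inhibition above the screen-wide mean plus 3 SD, limit set per campaign, cut at about 26% in these data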;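 also: 0% = LYPLA2 with DMSO and 100% = wells lacking LYPLA2 enzyme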
Target sequence (O95372 whole entry, looked up): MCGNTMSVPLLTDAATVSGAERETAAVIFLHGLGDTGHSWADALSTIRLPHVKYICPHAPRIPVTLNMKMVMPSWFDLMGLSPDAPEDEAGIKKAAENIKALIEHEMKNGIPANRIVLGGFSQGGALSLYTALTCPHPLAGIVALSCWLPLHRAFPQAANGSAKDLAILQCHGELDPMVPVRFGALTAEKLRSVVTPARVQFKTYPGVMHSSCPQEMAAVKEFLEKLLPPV
LYPLA1 counter – blocks human lysophospholipase 1, a PME1 counter-screen; recombinant LYPLA1, FP-Rh probe fluorescence polarization; inhibition, % at 5.9 µM; actives 0.16% (n = 320,000); AID 2174;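 active = inhibition above the mean of all tested compounds plus 3 SD, set per campaign, cut at about 14% in these data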;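 also: inhibitors block serine hydrolase probe labeling of LYPLA1 so polarization falls; 0% = enzyme with DMSO and 100% = wells lacking LYPLA1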
Target sequence (O75608 whole entry, looked up): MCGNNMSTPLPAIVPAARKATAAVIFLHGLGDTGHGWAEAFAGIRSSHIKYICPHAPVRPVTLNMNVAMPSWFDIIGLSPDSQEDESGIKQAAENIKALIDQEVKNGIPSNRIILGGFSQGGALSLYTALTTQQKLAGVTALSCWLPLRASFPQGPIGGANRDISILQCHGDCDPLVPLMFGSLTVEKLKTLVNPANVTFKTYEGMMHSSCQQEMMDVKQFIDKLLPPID
PME-1 primary – PME-1 (human) inhibition; actives 0.53% (n = 320,000); Q9Y570; inhibition, % at 5.9 µM; recombinant PME-1, FP-Rh probe fluorescence polarization;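 active = inhibition above the campaign mean of all compounds plus 3 SD, cut at about 26% in these data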;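 also: competitive labeling of PME-1 active site by serine hydrolase directed probe; 0% = PME-1 with DMSO and 100% = wells lacking PME-1 enzyme; inhibitors block probe labeling so polarization falls and inhibition rises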
PREPL inh – inhibits the human prolyl oligopeptidase-like enzyme | actives 0.68% (n = 320,000) | recombinant PREPL, fluorescence polarization activity-based probe | inhibition, % at 5.96 µM | Q4J6C6 | AID 2751;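 also: 0% = enzyme with DMSO and 100% = wells lacking enzyme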
Fam108B inh – blocks mouse Fam108B hydrolase in RBBP9 counter-screen. inhibition, % at 9.51 µM. actives 0.33% (n = 300,000). recombinant Fam108B, FP-Rh probe fluorescence polarization;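 active = inhibition above the screen mean inhibition plus 3 SD, computed separately per campaign, cut at about 18% in these data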;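 also: inhibitors lower polarization as less probe binds the enzyme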
PREPL confirm – confirmation of human PREPL enzyme inhibitors | shares compounds with PREPL inh | recombinant PREPL, fluorescence polarization activity probe | inhibition, % at 5.96 µM | actives 67% (n = 2,000);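 also: 0% = protein with DMSO and 100% = wells lacking protein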
* hit, by the source's call; . = no result given. In the library only some 1.3% were active in any assay of this set; here they are far more common. Rule as the data show it, unless noted: active = inhibition above about 43%; inactive = the rest.

SMILES	LYPLA2 counter	LYPLA1 counter	PME-1 primary	PREPL inh	Fam108B inh	PREPL confirm
CC1CC(C)CN(c2ccc(-n3cnnn3)cc2[N+](=O)[O-])C1 (stereo not drawn)	4	5	-3	26	-1	.
O=C(O)[C@H]1CCCC[C@H]1C(=O)Nc1ccc(Nc2ccccc2)cc1	-1	2	-5	93*	4	8
C=CC[n+]1c(/C=C2\C=Cc3cc(C)ccc3N2CC)ccc2ccccc21	-16	-5	-34	46*	-22	60*
O=C(c1ccc(OC2CCN(CCc3ccccc3)CC2)cc1)N1CCCC(CO)C1 (stereo not drawn)	19	2	4	23	3	.
OC1(c2ccccc2)CN(c2ccccc2)C2=[N+]1CCS2 (stereo not drawn)	0	-3	1	13	4	.
Cc1c(C(O)CN2CCN(Cc3ccc4c(c3)OCO4)CC2)c2ccccc2n1C (stereo not drawn)	14	6	4	37	3	.
CC1=C(C(=O)N2CCCC(N3CCN(c4cccc(C(F)(F)F)c4)CC3)C2)OCCO1 (stereo not drawn)	7	0	0	8	-2	.
C#CCOCCOCCOCCNc1nc(N2CCN(C(=O)[C@H](Cc3cc4ccccc4[nH]3)n3cc([C@@H](N)C(C)CC)nn3)CC2)nc(N2CCN(C(=O)[C@H](CCCCN)n3cc([C@@H](N)CO)nn3)CC2)n1 (stereo partly drawn)	-3	1	4	43	-5	.
CCn1c(=O)c2cc(C(=O)NCCOC)sc2c2ccccc21	2	1	-3	2	0	.
O=C(C1=C[C@@H](c2ccccc2)C[C@@H](OCc2ccc(CO)cc2)O1)N1CCN(Cc2ccc3c(c2)OCO3)CC1	-1	2	4	51*	4	56*
O=C(NN1C(=O)/C(=C/c2cccc(O)c2)SC1=S)c1ccccc1O	-6	-5	3	11	4	.
CCc1ccc(C2CC(c3ccc(Cl)cc3)n3nc(N)nc3N2)cc1 (stereo not drawn)	-5	-1	-2	45*	-2	49*
Cn1c(N2CCCC2)nc2c1c(=O)n(Cc1ccc(F)cc1)c(=O)n2C	3	3	6	7	0	.
O=C(NC1CCCC1)C1CCC(CNS(=O)(=O)c2cccs2)CC1 (stereo not drawn)	3	-2	2	-1	-2	.
CCSc1ccccc1C(=O)N=C1NC(=O)CC2C(=O)NCCN12 (stereo not drawn)	10	2	1	3	1	.
COc1ccc(-c2c(-c3ccccc3)c(C(=O)C(=O)NCCCN(C)C)n3ccc4cc(OC)c(OC)cc4c23)cc1OC	-5	-2	-3	46*	4	52*
CC(C)(C)[C@@H]1COC(=O)[C@H](Cc2ccc(F)cc2)CC/C=C\C[C@H](CC(=O)N(CCO)Cc2ccccc2)C(=O)N1	.	.	.	41	.	.
CCO[C@@H]1OC(C(=O)N2CCOCC2)=C[C@H](c2cn(C(C)=O)c3ccccc23)[C@H]1CCCO	2	1	1	10	2	.
CCN1C(=NCCOC)N[C@@H](c2ccccc2)[C@H](C(=O)OC)[C@H]1C	.	.	.	7	.	.
N=c1c(C(=O)NCc2ccc(F)cc2)cc2c(=O)n3ccccc3nc2n1Cc1cccnc1	2	-2	0	45*	-2	42
Cc1ccc2c(c1)c(C)cc[n+]2Cc1ccccc1	1	1	-2	50*	0	29
O=C(Nc1ccccc1)C1=C[C@@H](c2coc3ccccc3c2=O)C[C@@H](OCc2ccc(CO)cc2)O1	-6	-2	-1	49*	-7	48*
COC(=O)CCC(=O)OC1(C)C(=O)C2=CN(CC(C)C)C(c3ccc(OC)cc3)=CC2=C(Br)C1=O (stereo not drawn)	8	-2	5	74*	1	48*
C=CC[n+]1c(-c2ccc(Cl)cc2Cl)csc1Nc1ccc(NC(C)=O)cc1	7	0	7	59*	1	63*
Cc1noc(NS(=O)(=O)c2ccc(NC(=O)C(Cl)(Cl)Cl)cc2)c1C	5	0	-11	8	2	.
SMILES	LYPLA2 counter	LYPLA1 counter	PME-1 primary	PREPL inh	Fam108B inh	PREPL confirm
C[C@@]12C(=O)NCC(=O)N1[C@@H]1c3cc(Br)ccc3OC[C@@H]1[C@@H]2c1ccccc1	.	.	.	18	.	.
CC(C)(C)[C@@H]1COC(=O)[C@@H](Cc2ccc(F)cc2)CC/C=C\C[C@@H](CC(=O)N(CCO)Cc2ccccc2)C(=O)N1	.	.	.	55*	.	50*
Cc1ccc(S(=O)(=O)CCC(=O)OCC(=O)Nc2cc(S(=O)(=O)N3CCOCC3)ccc2C)cc1	1	-1	1	20	0	.
CC(=O)Oc1cc(O)c2c(=O)c(OC(C)=O)c(-c3ccc(OC(C)=O)c(OC(C)=O)c3)oc2c1	-14	-13	14	44*	-2	20
CN1CCN(c2ccc(NC(=O)COc3ccc4ccccc4c3)cc2)CC1	4	2	-3	52*	5	58*
CCOc1cc(/C=N/N=C2/NC(=O)C(CC(=O)O)S2)ccc1OCc1ccc(Cl)cc1Cl (stereo not drawn)	-2	-5	5	49*	-4	64*
CCOc1ccc(NC(=O)CC2S/C(=N/N=C3CCCCCC3)NC2=O)cc1 (stereo not drawn)	0	2	1	6	4	.
O=C(NC1CCCC1)c1ccc2nc(-c3ccco3)c(-c3ccco3)nc2c1	-9	-12	10	62*	18	34
O=C1N[C@@H](c2ccccc2)COC(=O)[C@H](Cc2ccc(F)cc2)CC/C=C/C[C@@H]1CC(=O)N(CCO)Cc1ccccc1	.	.	.	57*	.	46*
O=C(CCC(=O)N1CCN(c2ccccn2)CC1)c1cccs1	.	.	.	20	.	.
COc1ccc2cc1Oc1ccc(cc1)C[C@H]1c3cc(c(OC)cc3CCN1C)Oc1c(OC)c(OC)cc3c1[C@H](C2)N(C)CC3	4	-1	1	61*	3	60*
COc1ccc(C)cc1NC(=O)C1CCC(CNc2c(N3CCOCC3)c(=O)c2=O)CC1 (stereo not drawn)	-2	1	2	16	2	.
O=C(C1CCC(=O)N(C2CC2)C1)N1CCC(Oc2ccccc2F)CC1 (stereo not drawn)	11	0	1	-5	4	.
CC(OC(=O)c1cccc(Cl)c1)C(=O)NC1CCCCC1C (stereo not drawn)	7	3	1	5	-1	.
COC(=O)CCC(=O)OC1(C)C(=O)C2=CN(Cc3ccccc3)C(c3ccc(OC)cc3)=CC2=C(Br)C1=O (stereo not drawn)	0	-1	7	46*	0	42
O=c1cc(-c2ccc(O)cc2)oc2c(-c3c(O)cc(O)c4c(=O)cc(-c5ccc(O)cc5)oc34)c(O)cc(O)c12	.	.	.	51*	.	15
COc1cc(OC)cc(-c2c(-c3cccs3)c3cc(-c4ccc(OCc5ccccc5)cc4)ccc3n2C)c1	.	.	.	72*	.	4
O=C(O)c1cccc2c1-c1ccccc1/C2=N\Nc1ccccc1	3	2	4	17	1	.
